Assay results as given in PubChem BioAssay (NCI).
Compounds without any hit were thinned out: in the full panel of roughly 83,000, 20% have a hit.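 For each line, cells grew in 96-well plates with the test compound present at a single concentration for 48 hours.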 Unmarked numbers belong to inactive results. Active and inactive are the calls of the source. How the source made its calls: active means growth percent below 10; inactive means the rest.

Columns and labels:
Assay in all cases: NCI-60 one-dose screen, 48 h (100 = growth as untreated, 0 = no growth, -100 = all killed)
Details in all cases: 10 µM unless noted
NCI-H23 lung = tested on: NCI-H23 lung
NCI-H226 lung = tested on: NCI-H226 lung
NCI-H322M lung = tested on: NCI-H322M lung
HOP-62 NSCLC = tested on: HOP-62 NSCLC
NCI-H460 lung = tested on: NCI-H460 lung
HOP-92 NSCLC = tested on: HOP-92 NSCLC
NCI-H522 lung = tested on: NCI-H522 lung
A549/ATCC NSCLC = tested on: A549/ATCC NSCLC
786-0 renal = tested on: 786-0 renal
COLO 205 colon = tested on: COLO 205 colon
DU-145 prostate = tested on: DU-145 prostate
K-562 leukemia = tested on: K-562 leukemia
MALME-3M melanoma = tested on: MALME-3M melanoma
MDA-MB-231 breast = tested on: MDA-MB-231 breast
RXF 393 renal = tested on: RXF 393 renal
SF-268 CNS = tested on: SF-268 CNS
SF-295 CNS = tested on: SF-295 CNS
SF-539 CNS = tested on: SF-539 CNS
UACC-257 melanoma = tested on: UACC-257 melanoma
M14 melanoma = tested on: M14 melanoma

Row | Structure (SMILES) | growth (NCI-H23 lung) | growth (NCI-H226 lung) | growth (NCI-H322M lung) [%] | growth (HOP-62 NSCLC) | growth (NCI-H460 lung) | growth (HOP-92 NSCLC) | growth (NCI-H522 lung) | growth (A549/ATCC NSCLC) | growth (786-0 renal) | growth (COLO 205 colon) | growth (DU-145 prostate) | growth (K-562 leukemia) | growth (MALME-3M melanoma) [%] | growth (MDA-MB-231 breast) | growth (RXF 393 renal) | growth (SF-268 CNS) | growth (SF-295 CNS) [%] | growth (SF-539 CNS) | growth (UACC-257 melanoma) [%] | growth (M14 melanoma) [%]
1 | COc1ccc2c(c1)c(-c1ccc(-c3cn(C)c4ccc(OC)cc34)[nH]1)cn2C | 34.2% | 58.8% | 71 | 83.3% | 30.1% | -7.36% (active) | -47.8% (active) | 28.8% | 65% | -58.2% (active) | 66.2% | 0.411% (active) | 30.2 | -3.99% (active) | -28.5% (active) | 9.71% (active) | 44.5 | -57.3% (active) | 87 | 43.6
2 | Fc1ccc(CNc2c3ccccc3nc3ccccc23)cc1 | 31.6% | 51.8% | 38.5 | 43% | 8.85% (active) | 17.2% | 52.4% | 23.7% | 27.6% | 7.53% (active) | 34.9% | 4.79% (active) | 25.7 | 38.3% | 0.247% (active) | 53.3% | 27.6 | 13.1% | 36 | 34.4
3 | CC(C)[C@@]12C[C@@H](OC(=O)COC(=O)c3ccccc3)[C@@](C)(O1)[C@@H]1CC[C@@H](C)[C@H]1[C@@H]2OC(=O)/C=C/c1ccccc1 | 90.1% | 64.4% | 87 | 89.5% | 95.3% | 76.9% | 80.9% | 80.9% | 68.7% | 108% | 101% | 75.4% | 106 | 86.3% | -2.22% (active) | 63.4% | 94.5 | 95.4% | 95.3 | 104
4 | Cc1nc2sc(C(=O)Nc3ccccc3)c(N)c2cc1C(=O)/C=C/c1ccccc1 | 10.9% | 5.17% (active) | 10.7 | -26.2% (active) | -71% (active) | 6.29% (active) | -42.5% (active) | 13.2% | -57.2% (active) | 14.2% | 1.91% (active) | 12% | 50.1 | -9.1% (active) | -74.8% (active) | 0.182% (active) | 18.1 | -27% (active) | 54.2 | 11.1
5 | CC1(C)CC[C@]2(C(=O)O)CC[C@]3(C)C(=CC[C@@H]4[C@@]5(C)C[C@@H](Cc6cn([C@@H]7O[C@H](CO)[C@@H](O)[C@H](O)[C@H]7O)nn6)[C@H](O)C(C)(C)[C@@H]5CC[C@]43C)[C@@H]2C1 | 104% | 98.3% | 97.4 | 89.2% | 106% | 102% | 106% | 85% | 95.8% | 113% | 112% | 90% | 112 | 97.2% | 106% | 103% | 99.3 | 101% | 88.8 | 97.5
6 | N=C(N)c1ccc(-c2ccc(-c3ccc(Cl)cc3)o2)o1 | 29% | 82.7% | 26.2 | 52.4% | -72.3% (active) | 39.5% | -2.55% (active) | -64.6% (active) | 1.68% (active) | -78.6% (active) | -80.4% (active) | -60% (active) | 90.6 | -60.2% (active) | 40.4% | 17.9% | 27.4 | 74.1% | 53.4 | 19.7
7 | CCn1cc(CNc2ccc(C(=O)Nc3cc4cc(OC)c(OC)cc4c(C)n3)cc2)c(C)n1 | 9.61% (active) | 20.5% | 85.1 | 12.8% | 58.1% | 78.6% | -10.1% (active) | 29.5% | 70.9% | 28.9% | 56.3% | 15.6% | 25.2 | 74.7% | 90.9% | 48.6% | 30.4 | 75.5% | 48.1 | 22.1
8 | COc1cccc(Nc2ccnc3[nH]c4ccc([N+](=O)[O-])cc4c23)c1 | 64.5% | 48.7% | 84.3 | 34.6% | 30.7% | 31.5% | 30.4% | 37% | 25.7% | 51.7% | 76.9% | 19% | 53 | 60.1% | 33.5% | 60.7% | 45.5 | 48.9% | 57.4 | 34
